# MLLE-PAM2 inh = inhibitors of PABP1 MLLE–PAM2 peptide binding, primary screen, biochemical, fluorescence polarization, FITC-PAM2, GST-MLLE | actives 0.36% (n = 360,000) | inhibition, % at 20 µM | AID 588489, 2011; in the data active = inhibition above about 35%, passing the limit was not always enough;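 also: plate controls were DMSO wells with GST-MLLE for no effect and wells lacking GST-MLLE protein for full effect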
# ABCB6 inh MLPCN = ABCB6 transporter inhibitors, primary screen, K562-ABCB6 cells, flow cytometry, MLPCN library; ATP-binding cassette sub-family B member 6 (Homo sapiens), Q9NP58; K562-ABCB6 porphyrin accumulation, 1 h; active compounds read low; fluorescence ratio to DMSO, % at 10 µM; actives 0.19% (n = 360,000);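 active = fluorescence ratio to DMSO below 75%, the collection mean minus 3 SD; inconclusive = too few cells collected in the well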;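 also: signal is porphyrin accumulated inside mitochondria; 100% equals median channel fluorescence of DMSO control wells; lower ratio means ABCB6 inhibition with less porphyrin fluorescence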
# PABP polyA inh = PABP poly(A) RNA binding inhibitors, primary screen, biochemical, fluorescence polarization, uHTS; calls only at 35 µM; actives 1% (n = 290,000); Polyadenylate-binding protein 1 (Homo sapiens), P11940;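 also: calls also rest on retests at 20 µM and on dose response follow-up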
# AI-2 QS modul = Vibrio harveyi AI-2 quorum sensing modulators, primary screen, JMH597 strain, luminescence/OD600 ratio | actives 0.4% (n = 300,000) | Vibrio harveyi JMH597 AI-2 luminescence/OD600 ratio, 9 h; active compounds read low; strain lacks LuxN and CqsS sensors; 0 = neutral-control median | activity change, % at 7.5 µM | AID 2094, 2009; in the data active = activity change below about -75%, passing the limit was not always enough; inconclusive = no clear call, values can overlap the other calls;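 also: luminescence divided by OD600 gain over 9 h not by final OD600 alone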
# PHOSPHO1 block = PubChem AID 1565; Phosphoethanolamine/phosphocholine phosphatase (Homo sapiens), Q8TCT1; recombinant PHOSPHO1, absorbance phosphatase assay; inhibition, % at 13.3 µM; actives 1.1% (n = 290,000); in the data active = inhibition above about 60%
# Target sequence (Q8TCT1 whole entry, looked up): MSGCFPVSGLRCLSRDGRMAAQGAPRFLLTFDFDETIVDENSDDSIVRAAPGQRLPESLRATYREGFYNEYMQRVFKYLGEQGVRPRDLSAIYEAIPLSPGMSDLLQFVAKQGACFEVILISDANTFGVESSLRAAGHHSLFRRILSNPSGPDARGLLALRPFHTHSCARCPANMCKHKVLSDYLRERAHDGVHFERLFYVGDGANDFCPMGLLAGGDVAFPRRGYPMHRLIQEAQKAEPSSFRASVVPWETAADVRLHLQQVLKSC
# eIF4H FP inh = human eIF4H binding inhibitors, primary screen, translation initiation inhibitor project, biochemical, uHTS, fluorescence polarization. eIF4H fluorescence polarization binding assay. Eukaryotic translation initiation factor 4H (Homo sapiens), Q15056. actives 0.94% (n = 290,000). inhibition, % at 35 µM. AID 2012, 2009;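 also: calls also rest on retests at 20 µM and on dose response follow-up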
# * marks the source's active call; other numbers are inactive results; i = inactive; ? = inconclusive; . = no result shown; + = active, no number. Most compounds without a hit are left out; they make up all but 2.6% or so of the library. Unless noted, no rule for the calls is given here.
SMILES,MLLE-PAM2 inh,ABCB6 inh MLPCN,PABP polyA inh,AI-2 QS modul,PHOSPHO1 block,eIF4H FP inh
CC(=O)Nc1ccc(S(=O)(=O)NCc2ccc3c(c2)cc(C)n3C)cc1,50.3,102.0,+,22.0,2.7,55.0*
N#CCCN(Cc1ccccc1)C(CCc1ccccc1)C(=O)NC1CCCCC1 (stereo not given),-9.4,101.0,.,.,.,.
Cc1[nH]c2ccccc2c1/C=C(\C#N)C(=O)NC1CC1,-8.2,106.0,i,8.2,16.2,-7.2
O=C(Nc1ccc2c(c1)OCCO2)C(c1ccnc2ccccc12)N1CCC(Cc2ccccc2)CC1 (stereo not given),7.1,99.0,.,.,.,.
Cc1ccc(-c2nc3ccccc3nc2-c2ccccc2)cc1,-6.5,103.0,i,27.5,24.3,-4.4
O=C(O)CN1C(=O)/C(=C/c2ccc(SCc3ccccc3)o2)SC1=S,-122.8,98.0,+,.,55.8,59.6*
Cc1ccccc1-c1cc(C(=O)N/N=C/c2cccnc2)c2ccccc2n1,-3.0,96.0,i,6.0,65.8*,10.1
CCOc1ccccc1NC(=O)CN1C(=O)CSC(C)C1=O (stereo not given),-6.6,98.0,i,18.3,64.7*,-3.5
Cc1ccc(C)c(S(=O)(=O)Nc2cc(SCC(=O)O)c(O)c3ccccc23)c1,28.9,88.0,i,.,70.9*,-4.1
CCOc1ccc(-c2ccc(/C=C3/C(=N)N4C=CSC4=NC3=O)o2)c([N+](=O)[O-])c1,-10.2,104.0,i,23.5,-16.2,?
COCCCn1cc(CN2CC(N3CCN(Cc4ccccc4F)CC3)CS2(=O)=O)nn1 (stereo not given),.,98.0,.,.,.,.
S=c1[nH]nc(-c2ccccn2)n1/N=C/c1cccc2ccccc12,-20.8,100.0,i,19.0,78.5*,-5.7
O=[N+]([O-])/C(C(Cl)=C(Cl)Cl)=C(\Nc1ccc(F)cc1)n1cncn1,.,.,i,5.9,93.2*,3.3
CS(=O)(=O)N(CC(=O)Nc1ccc(S(=O)(=O)N2CCOCC2)cc1)c1ccccc1Cl,17.8,98.0,i,-2.8,41.2,-10.5
CCCCc1cn([C@@H](CCCCN)C(=O)N2CCNCC2)nn1,48.7*,99.0,?,10.8,26.2,?
CN(Cc1ccc(Cl)cc1)C(C(=O)NC1CCCCC1)c1ccnc2ccccc12 (stereo not given),-8.9,103.0,.,.,.,.
COc1cc(C(c2nnnn2C(C)(C)C)N2CCN(c3nc4ccccc4s3)CC2)ccc1O (stereo not given),10.2,93.0,i,-1.6,61.0*,-6.2
Cc1ccc(C(=O)NNC(=S)NC(=O)c2ccc(Cl)cc2Cl)cc1,10.8,94.0,i,59.7,76.4*,27.4
COCC1CCCN(Cc2nc(Cc3ccccc3)no2)C1 (stereo not given),-8.7,102.0,i,14.4,49.8,5.2
Cc1cc(C(=O)CSc2ncnc3ccccc23)c(C)n1C1CC1,10.5,92.0,.,.,.,.
COc1ccc(C2NC3=C(CCCC3)C(C#N)(C#N)C2(C#N)C#N)cc1 (stereo not given),.,.,?,30.3,-2.9,?
Cc1ccc(C(=O)NNC(=S)NC(=O)c2ccccc2)cc1,-6.0,98.0,.,-83.8*,.,.
CCOC(=O)Cc1ccc(Nc2nc(NCc3cccs3)nc3ccsc23)cc1,0.2,99.0,.,.,.,.
S=c1[nH]ncc2ccccc12,4.8,99.0,i,-3.4,66.6*,4.3
COc1ccc(Nc2c(CCc3ccccc3)nc3nc(C)cc(C)n23)cc1,.,103.0,.,.,.,.
SMILES,MLLE-PAM2 inh,ABCB6 inh MLPCN,PABP polyA inh,AI-2 QS modul,PHOSPHO1 block,eIF4H FP inh
CC(O)(c1cccc(F)c1)c1nc(-c2cnc3ccccc3c2)cs1 (stereo not given),6.2,94.0,.,.,.,.
COc1cc(CCC(=O)Nc2ccc(S(=O)(=O)NC3=NCCCCC3)cc2)cc(OC)c1OC,-79.7,100.0,i,23.5,3.5,+
CC(C)C[C@H]1CNC(=O)C(=O)N1C[C@@H]1CCCN1C[C@H](CC(C)C)N1C[C@H](Cc2ccc(O)cc2)N(CCc2ccccc2)C(=O)C1=O,.,100.0,.,.,.,.
COc1cc2c(C#N)c(N3CCCCC3)nc(N)c2c(N)n1,-12.4,109.0,+,31.3,7.6,90.9*
Oc1ccc(/C=N/NC(=S)N/N=C/c2ccc(O)cc2)cc1,32.8,98.0,i,9.4,-99.2,9.6
O=C(c1ccc(=O)oc1)N1CCOCC1,2.6,115.0,+,5.0,15.9,87.5*
CN(C)S(=O)(=O)c1ccc(C(=O)OCC(=O)NCc2ccco2)cc1,-15.1,98.0,?,-67.2,28.1,69.2*
COC(=O)Cn1c(O)c(N=NC(=O)CNC(=O)c2ccncc2)c2ccccc21,3.9,100.0,.,-2.3,64.0*,.
Cc1ccc(/C=N/NC(=S)N2CCOCC2)cc1,3.4,103.0,i,14.1,61.7*,-1.6
Cc1ccc(OCCCN(C)C)c(Br)c1,-1.6,101.0,i,6.5,41.9,1.2
O=C1CC(c2ccc3c(c2)OCO3)Sc2nc3ccccc3n21 (stereo not given),-79.8,88.0,i,5.7,96.8*,-2.1
CC(N)c1csc(Nc2ccc(S(C)(=O)=O)cc2)n1 (stereo not given),-3.9,100.0,.,.,.,.
O=C1NC[C@H](CCCCN2C[C@H](Cc3ccccc3)N(CCC3CCCCC3)C(=O)C2=O)N(CCc2ccccc2)C1=O,.,97.0,.,.,.,.
CCN1C(=O)CC(Sc2ccccc2N)C1=O (stereo not given),7.5,101.0,i,-2.4,-20.9,0.8
Cc1cccc(C(=O)NNC(=S)NC(=O)c2ccccc2)c1,-4.4,94.0,.,?,.,.
CS(=O)(=O)c1ccc2nc(NC3(C(F)(F)F)N=C4SCCN4C3=O)sc2c1 (stereo not given),41.5*,94.0,i,6.9,7.4,-12.0
N#Cc1c(N)n(-c2ccc(C(=O)O)cc2)c2nc3ccccc3nc12,-42.8,97.0,i,6.9,-0.8,79.5*
Cc1oc(C)c2c(=O)ccc3c(c12)OC(N)=C(C#N)C3c1ccc(F)cc1 (stereo not given),-55.4,118.0,+,-1.0,6.8,69.9*
Cc1ccc(/C=C2\C(=O)Nc3ccccc32)o1,23.3,103.0,+,68.6,-3.4,87.4*
